This passage reports INHIBITION results from ChEMBL document CHEMBL4513216, “Probing the Open Global Health Chemical Diversity Library for Multistage-Active Starting Points for Next-Generation Antimalarials” (ACS Infect Dis, 2020).

The campaign covered roughly 65,000 compounds. About 2,100 (3.2%) showed an effect of 50% or more. The median lay at about -52%. This is one part of a sample in which strong results are shown more often than they occur.

The test system of this test is Plasmodium falciparum. As to the kind of experiment: Screen against P. falciparum Asexual Blood Stage (ABS), at 5uM. Particulars: tested at 5 uM. Type of test: functional, Dd2.
For the compound `Cc1ncc(CN2CC[C@@](C)(O)[C@H](Oc3cccc(F)c3)C2)cn1`, the INHIBITION was -18.7%.
Regarding `Cc1cc(C)n(CC2CN(CC(=O)NCc3ccccn3)CCO2)n1` (stereo not drawn), the INHIBITION was -102%.
For `Cc1ccnc(NCc2cn3nc(C)sc3n2)n1` the value was -114%; for `NCC(c1ccc(Cl)cc1)N1CCc2sccc2C1` (stereo not drawn), 66.5%.
For the compound `CCc1noc(C2CCCCN2C(=O)c2cccs2)n1` (stereo not drawn), the INHIBITION was -105%.
With `Cc1nc(N2CCOCC2)nc2c1CN(C(=O)C(C)C)CC2`, the INHIBITION is listed as 56.2%.
With `COc1nc2ccn(CCc3scnc3C)c(=O)c2cc1C#N`, the INHIBITION came out at -31.6%.
For `Cn1cc(N2C(=O)CC[C@@H]3[C@H]2CCN3C(=O)c2cscn2)cn1` the value was -22.8%.
Take `COc1ccc(C2CCCN2C(=O)NCCCn2ccnc2)cc1` (stereo not drawn): the INHIBITION was 61.9%.
As for `CCn1ncc2c1CCCC2NCc1cccc2c1OCCCO2` (stereo not drawn), the INHIBITION was -15.3%.
For the compound `CCCc1nc2c(c(C)c(C)n2Cc2ccccn2)c(N)c1CC`, the INHIBITION came to 59.4%.
As to `Nc1ncccc1C(=O)NCc1cccc(Br)c1`, the INHIBITION was -72%.
On to `Cn1cc(CN2CCc3ccc(=O)n(CC4CC4)c3CC2)cn1`, for which the INHIBITION is on record as -67.9%.
The same measure for `CC(C)c1noc(CCCC(=O)N2CCN(S(C)(=O)=O)CC2)n1`: -41.7%; for `CC(C)n1nc(CN2CCOCC2)c2c1CN(C(=O)c1ccno1)C2`: -44.4%; for `CC(NC1(CNS(C)(=O)=O)CCOCC1)c1ccccc1` (stereo not drawn): 0.206%.
Turning to `N#Cc1ccsc1NC(=O)CN1CCOC(Cn2cccn2)C1` (stereo not drawn), the INHIBITION is -49.6%.
The same measure for `CC(O)CN1CCc2[nH]nc(C(c3ccccc3)c3ccccc3)c2C1` (stereo not drawn): 42.3%; for `CC(=O)NCCN1CCC(c2cccs2)CC1`: 6.31%; for `CCOC(=O)CNC(=O)NCc1cccn1Cc1ccccc1F`: -158%.
For `COC[C@]1(O)CCN(c2cc(C3CC3)ncn2)CC1(C)C` the value was -106%; for `COCCNc1nc2c(c(NCC3CCOC3)n1)CCNCC2` (stereo not drawn), -47.9%.
On to `CC(=O)N1[C@H](CN(C)C)C[C@@H]2CN(C(=O)c3cnc(C)cn3)CC[C@@H]21`, for which the INHIBITION is listed as 29%.
In the case of `CN(C)C(=O)CN1CCCCC1c1nc(N)ncc1-c1ccccc1` (stereo not drawn), the INHIBITION is -40.8%.
As to `CC(C)OCCN1CCC(Nc2ncccn2)CC1`, the INHIBITION is -102%.
On to `Cc1noc(C)c1CN1CCC[C@]2(C[C@@H](Oc3ccccn3)CO2)C1`, for which the INHIBITION was -61.7%.
As for `CN(C)CCNC(=O)c1sccc1N(C)S(=O)(=O)c1ccc(Cl)cc1`, the INHIBITION is listed as 64.2%.
As for `COc1ccccc1N1CC(NC(=O)c2cc(C(C)C)nn2C)CC1=O` (stereo not drawn), the INHIBITION is reported as -102%.
`Cc1ccc(CN2CCN(C(=O)c3ccc(CO)cc3)C(C)C2=O)cc1` (stereo not drawn): the INHIBITION is -121%.
Regarding `Cc1ccc2nc(C)cc(NCCNS(=O)(=O)c3cn(C)nc3C)c2c1`, the INHIBITION is 47.8%.
Regarding `COc1ccc(-n2cccn2)c(CN2CCC(O)(CO)CC2)c1`, the INHIBITION is reported as -36%.
As to `CN(C)C(=O)CN1CCCC(c2cncc(-c3cccc(Cl)c3)n2)C1` (stereo not drawn), the INHIBITION was 49.6%.
For `COc1ccc(-c2cccc3c2OC(CN)C3)cc1F` (stereo not drawn) the value was 62.6%; for `CN(C)c1ncc2c(n1)C1(CCN(Cc3ccccc3F)C1)COC2` (stereo not drawn), 4.25%.
For `CCN(CCO)C[C@@H]1CN(C(=O)c2ccc(C)s2)C[C@@H]1CO` the value was -69.5%.
Take `Cc1noc(C)c1CC(=O)N1CCc2sccc2C1`: the INHIBITION is given as -48.1%.
For the compound `COCCN1CCN(Cc2c(C)noc2C)Cc2cccnc21`, the INHIBITION was -19.1%.
As to `c1cnc(-c2noc(C3CN(Cc4ccc5c(c4)CCO5)C3)n2)cn1`, the INHIBITION is 4.79%.
The same measure for `CCN1CCC2(CC1)CN(C(=O)c1cccnc1)c1ccc(Cl)cc12`: 13.4%; for `CN(CCNC(=O)Nc1ccn(C)n1)Cc1ccc(F)cc1`: -27.6%.
For the compound `O[C@@H]1CC(CNCC2CC2)(COc2cccnc2)C[C@@H]1O` (stereo partly drawn), the INHIBITION was -24.8%.
Consider `O=C(Cn1ccc2ccccc21)NC[C@@H]1CCCN2CCCC[C@H]12`, for which the INHIBITION is given as -14.5%.
As to `O=C1CCC2(CCN(Cc3ccc(F)cc3Cl)CC2)CN1CCO`, the INHIBITION is given as -54%.
Take `CN1CCN(Cc2ccncc2)C(=O)C12CCN(c1nccs1)CC2`: the INHIBITION was -78.4%.
For the compound `Cn1cc(NC(=O)N2CCC(OCc3ccccc3)CC2)ccc1=O`, the INHIBITION is on record as 43.6%.
Take `Cc1noc(C(C)C)c1C(=O)NCC1CCCN1Cc1ccccc1` (stereo not drawn): the INHIBITION is on record as 65.7%.
Turning to `COCC(=O)N1Cc2ccnn2CC(COCCN(C)C)C1` (stereo not drawn), the INHIBITION is -13.6%.
Regarding `CCOc1cccc2c1OCC(=O)N(c1ccc3c(c1)OCCO3)C2`, the INHIBITION is -105%.
Take `COc1cccc(CC(=O)N2CCC3(CC2)OCCCC3O)c1OC` (stereo not drawn): the INHIBITION is -112%.
With `CN1CCCC(c2nccnc2-c2cccc(C(F)(F)F)c2)C1` (stereo not drawn), the INHIBITION amounted to 68.7%.
For the compound `CSC(C)C(=O)N(C)CCCc1cc(-c2ccccc2)no1` (stereo not drawn), the INHIBITION is recorded as -25.3%.
The same measure for `Cc1cc2c(c(-c3cncc(C(=O)N4CCCC4)n3)c1)OC(CN)C2` (stereo not drawn): 4.12%.
The same measure for `O=C(c1cc(C2CC2)no1)N1C[C@@H]2CC[C@H]1CN(Cc1ccccn1)C2`: 9.2%.
